About 2,000 (36%) of roughly 5,500 compounds were called active. Inconclusive results (about 18%) are left out. Cut-off read from the data, not from the text of the source: active = normalized growth mostly below about 0.91 (no sharp cut-off); inconclusive = no clear call, values can overlap the other calls; inactive = mostly above about 0.92. The list shows a part of the results.
Assay: chemical genetic growth profiling, strain panel (AID 1159580);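 note: tested at 20 µM; growth read once vehicle control cultures reached saturation at 30 °C; 1 = growth at the plate median or of vehicle wells; lower values mean less growth of the strain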
Conditions: S. cerevisiae deletion strains, growth OD

Measured: normalized growth

O=c1cc(N2CCOCC2)oc2c(-c3ccccc3)cccc12
inactive: locus YAL013W, strain DEP1, hits give low values 1.03 | locus YAL040C, strain CLN3, hits give low values 0.996 | locus YCL061C, strain MRC1 (second series), hits give low values 1.01 | locus YDR150W, strain NUM1, hits give low values 0.992 | locus YDR363W, strain ESC2, hits give low values 0.995 | locus YER002W, strain NOP16, hits give low values 1 | locus YMR263W, strain SAP30, hits give low values 0.992 | locus YNL175C, strain NOP13, hits give low values 0.996 | locus YNL197C, strain WHI3, hits give low values 0.991 | locus YNL224C, strain SQS1, hits give low values 0.999 | locus YNL322C, strain KRE1, hits give low values 1.01 | locus YOR083W, strain WHI5 (second series), hits give low values 0.986 | locus YPL241C, strain CIN2, hits give low values 0.998
